According to the supplement of paper PMC10646978:
Values without a mark were called inactive.

These compounds were tested on RAW-Dual (murine macrophage reporter line) (assay: viability score (confluency relative to resting cells, overnight) (fraction); higher = more viable, active = viable (0.7 or more)). Conditions: modulator concentration 10 µM.
In short: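 A compound met the cutoff when both of two confluency masks exceeded 70% of resting cells. Those masks were made with IncuCyte software from IncuCyte images of RAW-Dual macrophages treated overnight at 10 μM final. This is the basis of the viability score, which is confluency relative to resting cells.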
In the case of `Cc1ccccc1CNC(=O)CN(c1cccc(C(F)(F)F)c1)S(C)(=O)=O`, the viability score is reported as 1 (active).
For `COc1ccc(CCC(=O)NCc2nc(N(C)C)nc(N3CCCCC3)n2)cc1`, the viability score was 1 (active).
In the case of `CCOC(=O)CN1CCOCCOCCN(CC(=O)OCC)CCOCCOCC1`, the viability score is reported as 1.01 (active).
`CN(C)C(CNC(=O)NCc1ccc(F)cc1)c1ccc2c(c1)CCO2` (stereo not given) was tested, and the viability score was 0.994 (active).
In the case of `CC(=O)c1ccc(Nc2ncnc(Nc3ccc(C(C)=O)cc3)c2[N+](=O)[O-])cc1`, the viability score is reported as 0.991 (active).
`CCCCCCc1ccc(O)cc1O` gave a viability score of 0.298.
With `COc1ccc(C(=O)CSc2nnc(NC(=O)C3CC(=O)N(c4cccc(OC)c4)C3)s2)cc1` (stereo not given) the viability score was 1.01 (active).
In the case of `COC(=O)C1=CN(CC2CCCO2)C=C(C(=O)OC)C1c1cccc(Cl)c1` (stereo not given), the viability score is reported as 0.994 (active).
`O=C(C=Cc1ccc(Br)cc1)c1c(-c2ccccc2)c2cc(Cl)ccc2[nH]c1=O` was tested, and the viability score was 0.997 (active).
In the case of `CCOCCn1c(N2CCCN(C)CC2)nc2ccccc21` [Prestw-1274], the viability score is reported as 0.996 (active).
In the case of `Cc1cccc(-c2cc3nc(C)c(Cl)c(O)n3n2)c1`, the viability score is reported as 0.996 (active).
`COc1cc2c(cc1OC)C1Cc3ccc(OC)c(OC)c3CN1CC2` (stereo not given) was tested, and the viability score was 1 (active).
With `CN1CCN(c2ccc(C(=O)Nc3n[nH]c4ccc(Cc5cc(F)cc(F)c5)cc34)c(NC3CCOCC3)c2)CC1` the viability score was 0.947 (active).
In the case of `CCCCCc1ccc(-c2ccc(-c3noc(-c4ccc(CCCC)cc4)n3)cc2)cc1`, the viability score is reported as 1.01 (active).
`O=C(CCn1c(=O)oc2ccccc21)Nc1ccccc1` was tested, and the viability score was 0.998 (active).
With `COc1cc2c(cc1OC)C(=O)C(CC1CCN(Cc3ccccc3)CC1)C2.Cl` (stereo not given) the viability score was 0.959 (active).
For `CC(C)NC(=O)CCn1c(=O)c2cc(Cl)ccc2n2c(SCc3ccc(F)cc3)nnc12`, the viability score was 0.964 (active).
In the case of `CC(Oc1cccc(Cl)c1)C(=O)Nc1nncs1` (stereo not given), the viability score is reported as 1.01 (active).
With `COc1ccc(CNc2nc(N3CCC[C@H]3CO)ncc2C(=O)NCc2ncccn2)cc1Cl` the viability score was 1 (active).
With `COC(=O)c1ccc(CSc2ccc3nnc(-c4cccc(F)c4)n3n2)o1` the viability score was 0.998 (active).
For `CC(=NN1CCN(Cc2cccc3ccccc23)CC1)c1ccc(Br)cc1`, the viability score was 1 (active).
Work on `CCN1CCN(CC(O)COc2ccc(C(C)(C)C)cc2C(C)(C)C)CC1.Cl.Cl` (stereo not given) yielded a viability score of 0.25.
For `COC(C(=O)NNC(=O)c1ccccc1Cl)c1ccccc1` (stereo not given), the viability score was 1.01 (active).
In the case of `CCN(CC)c1ccc(C=Nc2c(C)cc(C)cc2C)cc1`, the viability score is reported as 1 (active).
For `CN1CCN(C2CC(=O)N(c3ccc(N4CCOCC4)cc3)C2=O)CC1` (stereo not given), the viability score was 1.01 (active).
With `O=c1[nH]c(NN=Cc2c3ccccc3cc3ccccc23)nc2ccccc12` the viability score was 0.999 (active).
With `CCOc1ccccc1OCCCCOc1cccc(Cl)c1` the viability score was 1 (active).
`CCCOc1cccc(C=C2N=C(c3ccc(Cl)c([N+](=O)[O-])c3)OC2=O)c1` was tested, and the viability score was 1.01 (active).
In the case of `Cc1[nH]c2ccccc2c1CCNCc1ccc(/C=C/C(=O)NO)cc1`, the viability score is reported as 0.055.
With `COc1ccc(CN(CCN(C)C)c2ccccn2)cc1.O=C(O)C=CC(=O)O` the viability score was 1 (active).
`CC1(C)OC[C@@H](COC(=O)CCc2ccc(OC[C@@H](O)CNCCNC(=O)N3CCOCC3)cc2)O1.Cl` was tested, and the viability score was 1 (active).
In the case of `Cl.Nc1c2c(nc3ccccc13)CCCC2`, the viability score is reported as 0.995 (active).
Compound `Br.Cc1ccc(Sc2ccccc2N2CCNCC2)c(C)c1` has a viability score of 0.527.
In the case of `O=c1oc2cc(O)ccc2c2ccccc12`, the viability score is reported as 0.782 (active).
In the case of `COC(=O)C1=C(C)N(C)C(C)=C(C(=O)OC)C1c1ccc(-c2ccccc2)cc1`, the viability score is reported as 1 (active).
With `Oc1ccc(C=Cc2cc(O)cc(O)c2)cc1` the viability score was 0.904 (active).
`CCCCc1c(C)nc(NN=C(C)c2cccc([N+](=O)[O-])c2)nc1O` was tested, and the viability score was 1.01 (active).
With `O=[N+]([O-])c1ccc(Nc2ccccc2O)c2nonc12` the viability score was 0.9 (active).
For `CC(=O)Nc1cc2nc3ccccc3nc2cc1NC(C)=O`, the viability score was 1 (active).
In the case of `O=C(O)CCC(=O)Nc1ccc(Br)cc1C(=O)c1ccc(Cl)cc1`, the viability score is reported as 1.01 (active).
